Data taken from PubChem BioAssay (NCATS).
Inconclusive results are not listed. The source made the active and inactive calls. Unless noted, calls follow the shape of the dose curve; as a rule, active = well fitted curve in the direction sought with a large enough effect; inconclusive = small, poorly fitted or top-dose-only effect, or another doubt; inactive = no such curve, though single readings can be large; an effect the other way counts as inactive or inconclusive.

Key:
[1] = qHTS for differential inhibitors of proliferation of Plasmodium falciparum line W2 (AID 1883); conditions: Potency: Plasmodium falciparum W2 proliferation inhibition;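 also: parasites grown with compound for 72 h before lysis and staining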; also: potency is read from the fitted curve at half-maximal effect
[2] = target: Ferritin light chain (Equus caballus) (UniProt P02791); experiment: qHTS Validation Assay for Identification of Novel General Anesthetics (AID 2323); also: series mostly up to about 77 µM
Ferritin light chain (Equus caballus), sequence (P02791 2-175 limits assumed): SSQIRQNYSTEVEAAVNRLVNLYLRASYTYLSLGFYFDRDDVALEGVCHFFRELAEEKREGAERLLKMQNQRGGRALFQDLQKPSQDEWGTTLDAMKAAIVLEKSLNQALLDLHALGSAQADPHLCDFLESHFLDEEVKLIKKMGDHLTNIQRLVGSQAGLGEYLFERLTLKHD
Method in brief: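 Competitive displacement of the profluorescent anesthetic 1-AMA (50% saturated, PBS) from 10 uM apoferritin, 10 min, room temperature. Activity is normalized 380/535 nm fluorescence; concentration-response fitted with a four-parameter Hill equation.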

[3] = target: ATP-dependent DNA helicase Q1 (Homo sapiens) (UniProt P46063); experiment: qHTS Validation Assay for Inhibitors of RecQ-Like Dna Helicase 1 (RECQ1) (AID 2353)
ATP-dependent DNA helicase Q1 (Homo sapiens), sequence (P46063 whole entry, looked up): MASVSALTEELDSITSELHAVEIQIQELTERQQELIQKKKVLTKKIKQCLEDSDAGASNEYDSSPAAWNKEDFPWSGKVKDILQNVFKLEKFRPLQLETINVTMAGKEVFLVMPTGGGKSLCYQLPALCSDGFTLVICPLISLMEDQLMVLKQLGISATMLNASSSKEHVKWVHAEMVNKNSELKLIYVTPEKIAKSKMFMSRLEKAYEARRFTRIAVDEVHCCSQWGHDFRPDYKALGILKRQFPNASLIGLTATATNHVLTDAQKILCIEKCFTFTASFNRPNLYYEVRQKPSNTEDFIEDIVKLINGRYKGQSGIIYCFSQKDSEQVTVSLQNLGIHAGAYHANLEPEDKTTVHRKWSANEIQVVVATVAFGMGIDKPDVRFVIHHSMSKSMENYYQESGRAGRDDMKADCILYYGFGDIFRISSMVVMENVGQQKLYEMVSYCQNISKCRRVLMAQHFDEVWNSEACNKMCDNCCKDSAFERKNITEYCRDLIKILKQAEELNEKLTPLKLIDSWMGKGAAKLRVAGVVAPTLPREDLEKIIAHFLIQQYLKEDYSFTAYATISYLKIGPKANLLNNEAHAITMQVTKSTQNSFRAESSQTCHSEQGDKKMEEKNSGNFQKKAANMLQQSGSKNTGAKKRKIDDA
Method in brief: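 50 nM RECQ1T1 preincubated 15 min with compound in Tris pH 8.0 buffer with MgCl2, DTT, Tween-20 and 2.5 ug/ml poly(dI-dC); started with 200 nM TAMRA/BHQ-2 forked duplex and 2 mM ATP. Unwinding read as fluorescence (525/598 nm), two reads 2 h apart.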

[4] = Cytometric Cell-Based qHTS for Inhibitors of the mTORC1 Signaling Pathway in MEF (Tsc2-/-, p53-/-) Cells (AID 2660);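 also: percent of cells above a phospho-rpS6 to PI ratio cutoff in each well; series mostly up to about 38 µM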
Method in brief: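 Immunofluorescence qHTS of rpS6 Ser235/236 phosphorylation: MEFs (Tsc2-/-, p53-/-) treated 24 h, 37 C, in DMEM + 10% FBS. Alexa-488 signal normalized to PI count, referenced to rapamycin (7.5 nM) and DMSO; PI cell number recorded for viability.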

[5] = High Content Imaging Cell-Based qHTS for Inhibitors of the mTORC1 Signaling Pathway in MEF (Tsc2-/-, p53-/-) Cells (AID 2666);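 also: percent of cells scored positive for phospho-rpS6 Ser235/236 immunostaining by imaging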
Method in brief: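 Read-out: % positive cells per well, with thresholds from highest- and lowest-signal wells, based on phospho-rpS6 (Ser235/236) intensity normalized to Hoechst nuclear stain. Cells: Tsc2-/-, p53-/- MEFs carrying empty vector; compound 24 hrs, 37 degree Celsius.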

[6] = High Content Imaging Cell-Based qHTS for Inhibitors of the mTORC1 Signaling Pathway in MEF Cells (AID 2667);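 also: Tsc2-/- p53-/- MEFs stably re-expressing wild-type Tsc2 exposed 24 h; series mostly up to about 38 µM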
Method in brief: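 MEF (Tsc2-/-, p53-/-, WT Tsc2 re-expressed); cpd 24 h, 37 °C; PFA fix; Alexa-488 anti-p-rpS6 Ser235/236, PI, Hoechst; IN Cell imaging; Hoechst/Alexa-488 intensity ratio; % active cells, thresholds set from rapamycin and DMSO wells.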

[7] = Validation screen for small molecules that induce DNA re-replication in MCF 10A normal breast cells (AID 463097); also: nearly all actives have a fitted effect of over 60% in size
Method in brief: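 Read-out is Hoechst total nuclear intensity by fluorescence scanning imager, flagging increased high-DNA-content nuclei. Compounds were incubated with MCF 10A cells for 48 hr (37 C, 5% CO2) before 40 min staining.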

[8] = target: Ubiquitin carboxyl-terminal hydrolase 2 (Homo sapiens) (UniProt O75604); experiment: qHTS Validation Assay for Inhibitors of Ubiquitin-specific Protease USP2a Using CHOP2 as the Reporter (AID 463106); also: potency is read from the fitted curve at half-maximal effect
Ubiquitin carboxyl-terminal hydrolase 2 (Homo sapiens), sequence (O75604 whole entry, looked up): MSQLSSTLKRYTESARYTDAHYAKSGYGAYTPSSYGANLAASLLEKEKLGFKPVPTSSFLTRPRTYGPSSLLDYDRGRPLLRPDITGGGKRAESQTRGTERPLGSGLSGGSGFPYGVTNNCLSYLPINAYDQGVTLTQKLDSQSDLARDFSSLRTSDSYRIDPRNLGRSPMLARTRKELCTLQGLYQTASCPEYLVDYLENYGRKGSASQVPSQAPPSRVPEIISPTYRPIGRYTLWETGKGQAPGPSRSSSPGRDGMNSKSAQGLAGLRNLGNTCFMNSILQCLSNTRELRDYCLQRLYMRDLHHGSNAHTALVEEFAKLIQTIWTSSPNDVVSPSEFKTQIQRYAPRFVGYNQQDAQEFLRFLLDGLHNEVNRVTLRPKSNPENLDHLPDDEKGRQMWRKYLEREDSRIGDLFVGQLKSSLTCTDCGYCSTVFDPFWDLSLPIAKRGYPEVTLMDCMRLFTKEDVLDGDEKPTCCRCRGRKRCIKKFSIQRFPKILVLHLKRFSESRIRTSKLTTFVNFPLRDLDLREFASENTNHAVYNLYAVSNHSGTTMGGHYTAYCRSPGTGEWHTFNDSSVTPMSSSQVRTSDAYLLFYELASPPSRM
Method in brief: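 USP2 core (10nM final) was preincubated with compound for 30min at RT in 20mM Tris-HCl pH 8.0, 2mM CaCl2, 2mM beta-mercaptoethanol, 0.05% CHAPS. Ub-CHOP2 and reporter substrate (25nM each) were added, and fluorescence (Ex 485/Em 531nm) was read after 60min.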

[9] = target: DNA polymerase III PolC-type (Bacillus subtilis (strain 168)) (UniProt P13267); experiment: qHTS Validation Assay for the Inhibitors of DNA Replication in Gram-Positive Bacteria (AID 485295); also: potency is read from the fitted curve at half-maximal effect
DNA polymerase III PolC-type (Bacillus subtilis (strain 168)), sequence (P13267 whole entry, looked up): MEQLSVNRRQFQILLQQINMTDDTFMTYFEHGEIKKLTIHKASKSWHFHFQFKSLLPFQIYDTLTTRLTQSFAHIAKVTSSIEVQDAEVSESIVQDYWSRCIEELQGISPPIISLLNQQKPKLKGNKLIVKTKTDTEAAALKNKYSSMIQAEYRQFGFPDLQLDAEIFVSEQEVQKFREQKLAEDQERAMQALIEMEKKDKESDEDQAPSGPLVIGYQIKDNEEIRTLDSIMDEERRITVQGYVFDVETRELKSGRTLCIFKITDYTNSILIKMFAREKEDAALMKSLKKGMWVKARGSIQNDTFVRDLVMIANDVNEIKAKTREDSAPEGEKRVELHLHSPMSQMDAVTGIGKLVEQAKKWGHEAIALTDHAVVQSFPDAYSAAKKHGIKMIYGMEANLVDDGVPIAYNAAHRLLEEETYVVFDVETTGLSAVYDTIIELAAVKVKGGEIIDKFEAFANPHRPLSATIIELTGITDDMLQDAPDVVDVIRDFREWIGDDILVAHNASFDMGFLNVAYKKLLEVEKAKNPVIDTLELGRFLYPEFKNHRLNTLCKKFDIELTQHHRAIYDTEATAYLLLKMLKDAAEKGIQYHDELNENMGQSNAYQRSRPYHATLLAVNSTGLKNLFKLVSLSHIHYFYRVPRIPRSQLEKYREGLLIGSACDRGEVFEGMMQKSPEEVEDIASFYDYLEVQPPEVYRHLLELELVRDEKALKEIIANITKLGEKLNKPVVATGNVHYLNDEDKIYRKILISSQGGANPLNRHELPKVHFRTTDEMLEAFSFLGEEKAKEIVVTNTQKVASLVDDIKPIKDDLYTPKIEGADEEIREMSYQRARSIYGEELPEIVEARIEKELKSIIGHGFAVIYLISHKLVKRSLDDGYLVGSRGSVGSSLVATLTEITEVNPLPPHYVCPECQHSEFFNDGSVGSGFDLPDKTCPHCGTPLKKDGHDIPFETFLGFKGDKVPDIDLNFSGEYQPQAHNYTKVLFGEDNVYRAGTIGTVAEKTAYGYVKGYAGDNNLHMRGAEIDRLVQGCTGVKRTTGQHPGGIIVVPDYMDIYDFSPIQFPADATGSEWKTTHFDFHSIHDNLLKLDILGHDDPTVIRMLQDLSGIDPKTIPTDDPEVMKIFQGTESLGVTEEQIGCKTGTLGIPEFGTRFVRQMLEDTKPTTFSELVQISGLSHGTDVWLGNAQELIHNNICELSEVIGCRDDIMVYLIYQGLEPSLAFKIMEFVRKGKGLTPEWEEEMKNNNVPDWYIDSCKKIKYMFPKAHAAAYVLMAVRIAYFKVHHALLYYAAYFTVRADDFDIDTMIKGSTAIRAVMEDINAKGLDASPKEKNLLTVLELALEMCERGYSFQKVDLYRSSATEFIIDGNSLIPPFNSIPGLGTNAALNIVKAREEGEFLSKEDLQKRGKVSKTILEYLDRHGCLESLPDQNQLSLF
Method in brief: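 Double-stranded DNA product detected by PicoGreen fluorescence after EDTA quench. Compound incubated with B. subtilis holoenzyme (PolC, beta subunit, SSB, primase) before substrate addition; primed replication of M13Gori with dNTPs and NTPs at room temperature; DMSO defines 0% inhibition.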

[10] = target: Tumor susceptibility gene 101 protein (Homo sapiens) (UniProt Q99816); experiment: qHTS Validation Assay for Iinhibitors of HIV-1 Budding by Blocking the Interaction of PTAP/TSG101 (AID 485342; calls by dose curve)
Tumor susceptibility gene 101 protein (Homo sapiens), sequence (Q99816 whole entry, looked up, the tested form may be a part): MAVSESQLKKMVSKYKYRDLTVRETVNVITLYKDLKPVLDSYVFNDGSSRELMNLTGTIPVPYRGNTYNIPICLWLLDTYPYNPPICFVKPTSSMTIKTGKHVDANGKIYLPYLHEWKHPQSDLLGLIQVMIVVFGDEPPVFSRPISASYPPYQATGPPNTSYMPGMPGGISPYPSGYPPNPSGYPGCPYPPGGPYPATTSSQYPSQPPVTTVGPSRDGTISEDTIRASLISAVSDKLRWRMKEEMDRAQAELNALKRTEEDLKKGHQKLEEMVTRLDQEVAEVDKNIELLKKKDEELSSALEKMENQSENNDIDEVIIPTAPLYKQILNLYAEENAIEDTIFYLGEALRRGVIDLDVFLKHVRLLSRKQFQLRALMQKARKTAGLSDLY
Method in brief: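 Fluorescence polarization of 50 nM FITC-PTAP peptide bound to 10 uM Tsg101 binding domain was read after 20 min room-temperature incubation with compounds, in 10 mM HEPES pH 7.5, 0.15 M NaCl, 0.01% Tween 20.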

[11] = qHTS Validation Assay to Find Inhibitors of Chronic Active B-Cell Receptor Signaling (AID 485345; active = well fitted curve in the direction sought with a large enough effect in the main read-out, with a control signal flat, not every such curve was filed as active)
Method in brief: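 TMD8 ABC-DLBCL cells with dox-inducible green luciferase–IκBα fusion and red native luciferase; compounds 46 uM–3 nM, 4 h at 37C with doxycycline in 0.5% FBS IMDM. Green/red ratio normalized to basal and 10 uM MG-132.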

[12] = target: Beta-2 adrenergic receptor (Homo sapiens) (UniProt P07550); experiment: qHTS validation assay of beta-arrestin-biased ligands of beta2-adrenergic receptor (AID 485366)
Method in brief: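 Arrestin-recruitment (Tango) reporter: ligand-bound beta2-AR recruits beta-arrestin, releasing tTA, which upregulates luciferase. Titrations of up to 46 microM incubated 18 hr at 37 degrees C before luminescent readout.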

[13] = target: ATP-dependent 6-phosphofructokinase (Trypanosoma brucei brucei) (UniProt O15648); experiment: qHTS Validation Assay to Find Inhibitors of T. brucei phosphofructokinase (AID 485368); also: potency is read from the fitted curve at half-maximal effect
Method in brief: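 Steps: substrate mix (0.5 mM F6P, 0.1 mM ATP, MgCl2, TEA pH 8.0); compound; 1.25 nM T. brucei PFK; 45 min RT; ATP depletion 10 min; ADP-to-ATP detection 10 min; luminescence read; curve fitting and classification.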

[14] = Quantitative high throughput screen for delayed death inhibitors of the malarial parasite plastid, 96 hour incubation (AID 488745); also: nearly all actives have a fitted effect of over 70% in size; also: potency is read from the fitted curve at half-maximal effect
Method in brief: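 P. falciparum carrying an integrated firefly luciferase reporter, grown in erythrocytes (2% hematocrit, 0.1% parasitemia final) in RPMI 1640/0.5% Albumax, was exposed to compound for 96 h (two generations) at 37 C, 5% CO2. Luminescence decrease indicated growth inhibition.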

[15] = Quantitative high throughput screen for delayed death inhibitors of the malarial parasite plastid, 48 hour incubation (AID 488752); also: nearly all actives have a fitted effect of over 65% in size; also: potency is read from the fitted curve at half-maximal effect
Method in brief: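 Erythrocytes infected with P. falciparum carrying an integrated firefly luciferase reporter (2% hematocrit, 0.1% parasitemia final) were exposed to compounds in RPMI 1640/0.5% Albumax for 48 h at 37 C, 5% CO2. Growth inhibition was scored as reduced luminescence.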

[16] = qHTS for differential inhibitors of proliferation of Plasmodium falciparum line HB3 (AID 1886); conditions: Potency: Plasmodium falciparum HB3 proliferation inhibition;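 also: parasites grown with compound for 72 h before SYBR Green readout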; also: potency is read from the fitted curve at half-maximal effect
[17] = target: RecQ-like DNA helicase BLM (Homo sapiens) (UniProt P54132); experiment: qHTS Validation Assay for Inhibitors of Bloom's syndrome helicase (BLM) (AID 2364)
RecQ-like DNA helicase BLM (Homo sapiens), sequence (P54132 whole entry, looked up): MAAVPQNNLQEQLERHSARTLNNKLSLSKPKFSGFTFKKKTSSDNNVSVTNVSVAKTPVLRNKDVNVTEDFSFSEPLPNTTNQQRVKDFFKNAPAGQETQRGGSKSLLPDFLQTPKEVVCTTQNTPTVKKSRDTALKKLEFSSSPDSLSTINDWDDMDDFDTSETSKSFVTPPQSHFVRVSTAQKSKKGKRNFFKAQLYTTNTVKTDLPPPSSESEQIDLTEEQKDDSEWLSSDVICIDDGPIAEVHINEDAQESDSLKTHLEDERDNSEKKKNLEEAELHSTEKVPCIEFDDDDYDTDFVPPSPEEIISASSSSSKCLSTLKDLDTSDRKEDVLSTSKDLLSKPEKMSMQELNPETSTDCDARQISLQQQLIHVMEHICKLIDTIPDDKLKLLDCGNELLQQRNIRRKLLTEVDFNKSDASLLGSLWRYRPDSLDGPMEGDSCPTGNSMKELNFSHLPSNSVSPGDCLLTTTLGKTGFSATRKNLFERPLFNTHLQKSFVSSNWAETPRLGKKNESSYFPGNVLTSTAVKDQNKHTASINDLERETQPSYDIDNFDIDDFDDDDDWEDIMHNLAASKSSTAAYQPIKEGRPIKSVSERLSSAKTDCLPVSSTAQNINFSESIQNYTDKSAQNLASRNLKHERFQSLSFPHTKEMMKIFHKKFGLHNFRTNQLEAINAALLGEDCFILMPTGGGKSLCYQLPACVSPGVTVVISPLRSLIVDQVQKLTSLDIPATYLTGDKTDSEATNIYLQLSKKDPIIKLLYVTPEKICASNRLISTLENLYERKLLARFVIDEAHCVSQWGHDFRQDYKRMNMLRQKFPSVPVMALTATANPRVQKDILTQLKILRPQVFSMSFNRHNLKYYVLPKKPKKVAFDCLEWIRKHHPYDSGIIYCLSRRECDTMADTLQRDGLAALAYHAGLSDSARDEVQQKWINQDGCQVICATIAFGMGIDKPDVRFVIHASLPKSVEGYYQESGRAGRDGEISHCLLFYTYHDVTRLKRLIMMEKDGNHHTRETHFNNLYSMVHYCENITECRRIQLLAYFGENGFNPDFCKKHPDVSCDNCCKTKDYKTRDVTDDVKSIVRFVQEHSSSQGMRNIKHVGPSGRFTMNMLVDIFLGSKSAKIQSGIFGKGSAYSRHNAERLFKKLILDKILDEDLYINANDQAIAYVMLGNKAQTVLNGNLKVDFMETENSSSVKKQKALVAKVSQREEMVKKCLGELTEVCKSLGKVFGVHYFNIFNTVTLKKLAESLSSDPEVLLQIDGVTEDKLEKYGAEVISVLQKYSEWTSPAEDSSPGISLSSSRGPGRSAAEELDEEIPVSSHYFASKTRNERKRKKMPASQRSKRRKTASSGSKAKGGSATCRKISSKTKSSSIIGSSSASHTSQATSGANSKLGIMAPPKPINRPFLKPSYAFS
Method in brief: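 BLM 50 nM in 25 mM Tris-HCl pH 8.0, 5 mM NaCl, 2 mM MgCl2, 1 mM DTT, 0.01% Tween-20, 2.5 ug/ml poly(dI-dC); 15 min cpd preinc, RT. Start: 200 nM forked DNA + 2 mM ATP (final). TAMRA read, 2 reads 2 h apart.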

[18] = qHTS Assay for Modulators of Human Peripheral Myelin Protein 22 (PMP22) Expression/Activity (AID 1967; active = well fitted curve in the direction sought with a large enough effect in the signal ratio; the % refers to the signal ratio)
Method in brief: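 Readout is the corrected green/red luminescence ratio after 24 h compound exposure, normalised to untreated cells (0%). Engineered MSC80 mouse Schwann cells express green luciferase from the mouse Pmp22 promoter and red luciferase from EF-alpha as internal control.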

[19] = Cytometry Cell-Based qHTS for Inhibitors of the mTORC1 Signaling Pathway in MEF cells (AID 2668);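 also: Tsc2-/- p53-/- mouse embryonic fibroblasts stably re-expressing wild-type Tsc2; percent cells positive for phospho-rpS6 Ser235/236 relative to propidium iodide stain; series mostly up to about 38 µM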
Method in brief: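 Phospho-rpS6 (Ser235/236) immunofluorescence over PI signal, scored as % positive cells using thresholds from 7.5 nM rapamycin and DMSO wells, after 24 h compound exposure of WT-Tsc2-rescued Tsc2-/-, p53-/- MEFs. PI cell count recorded for viability.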

[20] = qHTS Assay for Identification of Small Molecule Inducers of Hypoxia Response (AID 2120; active = well fitted curve in the direction sought with a large enough effect in the signal ratio, with a control signal flat, not every such curve was filed as active; the % refers to the signal ratio)
Method in brief: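 HRE-beta-lactamase reporter in CellSensor HRE-bla ME-180 cells, 2500 cells/well in Opti-MEM with 0.5% dialyzed FBS; compounds tested as titration series, 17 h at 37 degrees C. CCF4 substrate 2.5 h at room temperature; AC50 from 460/530 nm ratio.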

Measured: Potency

Cc1cc(C(C)(C)C)c(O)c(C)c1CC1=NCCN1
active: [1] 12.6 µM
not listed: [16] | [17] | [18] | [19] | [20]
inactive: all other assays above

NCCCCCC(=O)O
not listed: [3] | [12] | [18] | [19] | [20]
inactive: all other assays above

CN1C2CCC1CC(OC(=O)C(CO)c1ccccc1)C2 (stereo unspecified)
not listed: [1] | [7] | [8] | [12] | [17] | [20]
inactive: all other assays above

Cn1ccc2cc3c(cc21)CCN3C(=O)Nc1cccnc1
active: [1] 10 µM | [16] 12.6 µM
inactive: [2] | [3] | [4] | [5] | [6] | [7] | [8] | [9] | [10] | [12]

Nc1nnc(-c2cccc(Cl)c2Cl)c(N)n1
not listed: [7] | [17] | [18] | [19] | [20]
inactive: all other assays above

COc1ccc(C2CNC(=O)C2)cc1OC1CCCC1 (stereo unspecified)
not listed: [1] | [11] | [17] | [20]
inactive: all other assays above

NS(=O)(=O)c1cc2c(cc1Cl)NCNS2(=O)=O
not listed: [1] | [7] | [12] | [13] | [18] | [20]
inactive: all other assays above

O=c1c(-c2ccc(O)cc2)coc2cc(O)cc(O)c12
not listed: [1] | [2] | [7] | [11] | [14] | [15] | [17] | [18]
inactive: all other assays above

Cc1ccc(C(=O)Nc2ccc(S(=O)(=O)O)c3cc(S(=O)(=O)O)cc(S(=O)(=O)O)c23)cc1NC(=O)c1cccc(NC(=O)Nc2cccc(C(=O)Nc3cc(C(=O)Nc4ccc(S(=O)(=O)O)c5cc(S(=O)(=O)O)cc(S(=O)(=O)O)c45)ccc3C)c2)c1
inactive: [2] | [17] | [4] | [5] | [6] | [11] | [12] | [14] | [15]
active: [1] 12.6 µM | [8] 3.29 µM | [9] 7.52 µM | [13] 0.675 µM

CN(C)CCCN1c2ccccc2CCc2ccc(Cl)cc21
inactive: [3] | [17] | [4] | [5] | [7] | [8] | [9] | [10]
active: [1] 5.01 µM | [16] 10 µM | [14] 3.29 µM | [15] 1.31 µM

O=C(C1CCCCC1)N1CC(=O)N2CCc3ccccc3C2C1 (stereo unspecified)
active: [1] 12.6 µM
not listed: [13] | [16] | [17] | [18] | [19] | [20]
inactive: all other assays above

COc1ccc2c(c1)c(CC(=O)O)c(C)n2C(=O)c1ccc(Cl)cc1
not listed: [1] | [7] | [18] | [19]
inactive: all other assays above

CC(C)(Oc1ccc(C2CC2(Cl)Cl)cc1)C(=O)O (stereo unspecified)
not listed: [7] | [12] | [13] | [17] | [18] | [19] | [20]
inactive: all other assays above

Clc1ccc2c(c1)C(N1CCNCC1)=Nc1ccccc1O2
active: [1] 5.62 µM | [16] 11.2 µM
inactive: [3] | [17] | [5] | [7] | [8] | [9] | [10] | [12]
